Source: PubChem BioAssay (National Center for Advancing Translational Sciences (NCATS))
Vif-A3G inh: blocks the Vif interaction with human APOBEC3G; actives 0.076% (n = 410,000); Q9HC16; AID 602310; Potency, µM (top dose mostly 46.1 µM), without a hit: top-dose activity, negative = active, hits mostly inhibitors; HeLa A3G-eYFP + Vif (tagged APOBEC3G with the HIV-1 protein that degrades it), YFP fluorescence, overnight; also: % is scaled to controls: 0 for no effect and ±100 for the full control effect; nearly all actives have a fitted effect of over 60% in size
Target sequence (Q9HC16 whole entry, looked up): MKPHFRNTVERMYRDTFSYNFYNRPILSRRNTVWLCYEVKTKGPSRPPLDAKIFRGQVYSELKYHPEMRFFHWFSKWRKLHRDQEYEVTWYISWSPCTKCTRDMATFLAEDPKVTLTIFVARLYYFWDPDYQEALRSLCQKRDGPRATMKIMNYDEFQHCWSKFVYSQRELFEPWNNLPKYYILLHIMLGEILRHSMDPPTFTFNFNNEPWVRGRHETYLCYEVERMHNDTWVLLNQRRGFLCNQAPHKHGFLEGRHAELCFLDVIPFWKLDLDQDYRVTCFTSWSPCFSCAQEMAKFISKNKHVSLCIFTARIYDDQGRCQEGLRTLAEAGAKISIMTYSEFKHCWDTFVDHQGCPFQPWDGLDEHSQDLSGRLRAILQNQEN
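HeLa cells stably expressing Vif and C-terminally eYFP-tagged A3G, seeded overnight at 37 deg C, then exposed to compound by pintool overnight at 37 deg C. Rise in yellow fluorescence (Ex 488/Em 500-530, Acumen) marks blocked Vif-driven A3G degradation.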
PINK1 modulator: PINK1 expression modulation; actives 0.2% (n = 410,000); Potency, µM (highest dose often 76.6 µM), inactives show at the top dose activation (PINK1 increase), usual class: activators; PINK1 immunofluorescence, high-content cytometry, 24 h; active = well fitted activation curve with a large enough effect; inconclusive = small, poorly fitted or top-dose-only effect; cell line not stated here; also: % of control where 0% means no effect; nearly all actives have a fitted effect of over 65% in size
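Compound titrations (5 concentrations, 24 h) on a stable cell line; DMSO and CCCP controls. Endpoint: fixed-cell PINK1 immunofluorescence with mitochondrial, cell and nuclear markers, scanned by microplate cytometer.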
Epigenetic derep: regulators of epigenetic silencing causing reporter derepression in mouse cells; murine LDR cells, GFP reporter derepression, 30 h; Potency, µM (top dose mostly 53.9 µM), inactives show at the highest dose GFP activation, actives largely listed as activators; actives 0.2% (n = 280,000); also: % of control where 0% means no effect; nearly all actives have a fitted effect of over 60% in size
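Readout is the number of GFP-expressing murine LDR cells, counted by cytometry following washing. Cells were treated with compound for 30 h at 37 C; the stably integrated CMV-GFP locus is normally silent.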
Vif-APOBEC3F blk: blocks the Vif interaction with APOBEC3F. HeLa A3F-eYFP + Vif (tagged APOBEC3F with the HIV-1 protein that degrades it), YFP fluorescence increase. Potency, µM (series often up to 46.1 µM), inactives show top-dose activity, negative = active. actives 0.2% (n = 390,000). AID 602313; also: % of control where 0% means no effect; nearly all actives have a fitted effect of over 65% in size
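Fluorescence increase (Ex 488/Em 500-530) after overnight compound treatment at 37 deg C flags inhibition of Vif-driven A3F-eYFP loss in stable HeLa A3F-eYFP/Vif cells seeded overnight beforehand.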
* hit, by the source's call; ? = inconclusive; · = no result shown; ! = not confirmed by another sample; [ ] = another dose, or the depositor's remark. Most compounds without a hit are left out; they make up all but 0.51% or so of the library. Unless noted, calls follow the shape of the dose curve; as a rule, active = well fitted curve in the direction sought with a large enough effect; inconclusive = small, poorly fitted or top-dose-only effect, or another doubt; inactive = no such curve, though single readings can be large; an effect the other way counts as inactive or inconclusive. Potency is read from the fitted curve at half-maximal effect.

SMILES	Vif-A3G inh	PINK1 modulator	Epigenetic derep	Vif-APOBEC3F blk
S=C(Nc1cccc2ccccc12)NN1CCCCCC1	0.0%	-1.6%	·	22.4µM*
Cc1nc(SCc2nc3cc(Cl)c(F)cc3[nH]2)c2oc3ccccc3c2n1	?	14.1µM*	·	-24.1%
Cc1cc(Nc2ccc(C)c(Cl)c2)n2nc(-c3ccccc3)nc2n1	?	?	11.2µM*	?
COc1cc(/C=C/C(=O)c2ccc([N+](=O)[O-])o2)ccc1O	?	1.6%	·	?
c1ccc(-c2ncnc3nc4n(c23)CCC4)cc1	1.0%	7.94µM*	-0.2%	-9.6%
O=C1c2ccccc2C2=Nc3ccccc3SC(c3ccc(Cl)cc3)C12 (stereo not drawn)	-0.8%	?	0.0%	2.4%
COc1ccc2c(c1)c1nc3ccccc3nc1n2Cc1ccc(OC(C)C)c(OC)c1	-27.2%	5.2%	?	22.4µM*
O=C(Nc1nnc(-c2ccc3c(c2)CCCC3)o1)c1c(F)cccc1F	-4.7%	0.6%	0.0%	25.1µM*
CCOC(=O)CC1C(=O)NCCN1c1nc2ccc(C)cn2c(=O)c1/C=C1\SC(=S)N(C(C)CC)C1=O (stereo not drawn)	·	·	-3.1%	·
COc1cccc(NC(=O)c2sc3ncn(CC(=O)N4CCN(c5ccccn5)CC4)c(=O)c3c2C)c1	4.6%	1.0%	·	4.4%
O=C(Nc1nnc(-c2ccc3c(c2)CCCC3)o1)c1ccc(Cl)cc1Cl	0.6%	-0.3%	-0.8%	-29.9%
FC(F)(F)c1cccc(N2CCN(C(=S)NC3CCCCC3)CC2)c1	1.8%	31.6µM*	-1.0%	-23.8%
COc1cc(CNC2CCCCCC2)cc(OC)c1OC	-0.4%	?	0.0%	-0.5%
COc1ccc([C@H]2CC(=O)C=C(c3ccc(NC(C)=O)cc3)C2)cc1OC	-4.1%	1.0%	·	2.9%
CCN(c1ccc(OC)cc1)S(=O)(=O)c1ccc2[nH]c3c(c2c1)CCCCC3	2.3%	25.1µM*	-1.3%	4.8%
Cn1cc(/C=C2\SC(=S)N(NC(=O)c3cccc(Cl)c3)C2=O)c2ccccc21	?	1.0%	2.1%	7.94µM*
CCCSc1nnc(N2C(=O)C(O)=C(C(=O)c3ccco3)C2c2ccccc2F)s1 (stereo not drawn)	?	1.8%	·	3.16µM*
CC(=O)c1cc(NC(=O)c2ccc(C)cc2)c(=O)oc1/C=C/N(C)C	12.6µM*	12.3%	5.5%	12.6µM*
O=C(NCCCSc1ccccc1)c1cc(Cl)ccc1O	1.0%	17.8µM*	·	2.4%
Cc1cccc(-c2cccc(NC(=O)C3CCCN(C(=O)c4ocnc4C)C3)c2)c1 (stereo not drawn)	-5.5%	1.4%	·	2.6%
COc1ccc2c(c1)c1nc3ccccc3nc1n2CCn1c(=O)oc2ccccc21	-0.3%	3.98µM*	0.0%	?
COc1ccc(NC(=O)CC2C(=O)N(c3ccc(Cl)cc3)C(=S)N2CCc2ccncc2)cc1 (stereo not drawn)	3.7%	13.7%[38.3 µM]	-0.3%	-4.7%
Cc1cc(OCC(=O)Nc2nnc(C3CC3)s2)ccc1Cl	2.82µM*	3.0%	·	-1.0%
COc1ccc2c(c1)c1nc3ccccc3nc1n2CC(=O)OC(C)C	-18.3%	?	?	25.1µM*
Cc1nc(SCc2nc3ccc(Cl)cc3[nH]2)c2oc3ccccc3c2n1	-9.6%	4.7%	·	-4.2%
SMILES	Vif-A3G inh	PINK1 modulator	Epigenetic derep	Vif-APOBEC3F blk
Cc1ccc(NC(=O)CO/N=C/c2ccc(N(C)C)cc2)cc1	?	10.2%	?	25.1µM*
S=C(Nc1cccc2ccccc12)NN1CCOCC1	1.6%	0.7%	-0.4%	-5.1%
Cc1csc(NC(=O)CSc2nnc(-c3ccoc3C)o2)n1	0.3%	-1.3%	4.3%	-0.4%
Cc1cc(C(=O)OCC(=O)Nc2cccc(S(=O)(=O)N3CCOCC3)c2)c(C)o1	2.0%	0.5%	2.1%	0.4%
Cc1cccc(N(CC(=O)NC2CCCC2)C(=O)CCC(=O)Nc2cc(C)on2)c1	-4.2%	1.5%	·	17.3%
CC(=O)Nc1ccc(C2=CC(=O)C[C@H](c3ccc(Cl)cc3)C2)cc1	?	5.5%	·	22.4µM*
CN(N)c1nc(C(F)(F)F)nc2ccccc12	0.3%	0.6%	-3.0%	-5.9%
CC(C)(CC(=O)NCc1ccc(Cl)cc1Cl)CC1=NS(=O)(=O)c2ccccc2N1	-7.3%	44.7µM*	0.8%	-0.4%
Clc1ccc(-c2nc3ccccc3n2OCc2ccccc2)cc1	-3.6%	8.5%	-1.2%	6.1%
O=C(O)Cn1c2ccccc2c2nc3ccccc3nc21	?	1.1%	·	8.91µM*
CCCCN(C(=O)c1ccc(S(=O)(=O)N(CC)CC)cc1)c1c(N)n(CCC)c(=O)[nH]c1=O	1.9%	1.2%	·	1.1%
Cc1ccccc1CC(=O)NC1CCN(C)CC1	0.1%	1.5%	·	15.4%
COc1cccc(NC(=O)CSc2ncnc3c2oc2ccccc23)c1	0.1%	9.7%	-1.0%	-6.4%
Cc1cc(C(=O)N/N=C/c2ccc(C)s2)n[nH]1	-1.9%	0.9%	·	7.6%
Cc1cc(C)c(-c2csc(NC(=O)c3cc([N+](=O)[O-])ccc3N3CCOCC3)n2)c(C)c1	-0.7%	1.3%	1.1%	-11.1%
Cc1ccc(-c2ccc(/C=N/NC(N)=S)o2)cc1	-19.5%	-0.1%	?	5.62µM*
Cc1cc(C(=O)OCC(=O)Nc2cccc(S(N)(=O)=O)c2)c(C)o1	-4.0%	-0.9%	·	3.4%
CC1(C)CC(=O)C(C(c2ccc(Br)cc2)C2C(=O)CC(C)(C)CC2=O)C(=O)C1	2.6%	1.7%	·	4.3%
COc1ccc(C(=O)N(C)C2CCCN(Cc3ccccc3F)C2)cc1OC (stereo not drawn)	-0.6%	0.4%	·	4.7%
Cc1ccc(NC(=O)C2CCCN(S(=O)(=O)c3cccc4cccnc34)C2)c(Br)c1 (stereo not drawn)	0.9%	1.2%	0.0%	2.9%
CN1CCN(Cc2cc(COCc3ccccc3)c3cccnc3c2O)CC1	-6.5%	-1.0%	3.55µM*	?
CCOC(=O)NC(=O)/C(C#N)=N\Nc1cccc(Cl)c1	0.4%	15.8µM*	-5.4%	8.9%
COc1cc(Cl)c(C)cc1NC(=O)c1nn(-c2ccc(C)cc2)c(=O)n(C)c1=O	3.2%	1.2%	0.0%	0.1%
Nc1nonc1-n1nnc(C(=O)N/N=C/c2cccc(Cl)c2Cl)c1CN1CCCC1	-20.5%	12.1%	·	-1.7%
O=C(NC(=S)Nc1c(Cl)cc(Cl)cc1Cl)c1ccccc1	1.9%	6.1%	·	4.47µM*
N#C/C(=C\c1sc(N2CCOCC2)nc1-c1ccccc1)C(=O)Nc1cccc2ccccc12	·	·	12.6µM*	·
CCCOCc1cc(CN2CCN(c3cccc(Cl)c3)CC2)c(O)c2ncccc12	-2.6%	?	?	?
